According to PubChem BioAssay (Tox21):
Where “and” joins values, the source holds several entries; their conditions need not be identical. Equal values may be shown once. Inconclusive results are not listed. A call without a number means that no potency is given here. Some compounds were tested as several samples or in several runs, with calls that do not always agree. Calls of active or inactive are those of the source. Unless noted, calls follow the shape of the dose curve; as a rule, active = well fitted curve in the direction sought with a large enough effect in the repeat runs; inconclusive = weak or mixed curves; inactive = no such curve, though single readings can be large; an effect the other way counts as inactive or inconclusive.

What was measured:
[1] = qHTS assay to identify small molecule agonists of the RXR signaling pathway - cell viability counter screen (AID 1159529); also: nearly all actives have a fitted effect of over 50% in size; also: potency is read from the fitted curve at half-maximal effect
How it was run: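 CellTiter-Glo luminescence gave viability in the wells also read for beta-lactamase. Cells (RXR-alpha-UAS-bla HEK 293T, 2% charcoal-stripped FBS medium) had 5 hr plating, then 16 hr compound exposure at 37 C; tetraoctyl ammonium bromide served as positive control.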

[2] = qHTS assay to identify small molecule antagonists of the retinoid acid receptor (RAR) signaling pathway - cell viability counter screen (AID 1159551); also: nearly all actives have a fitted effect of over 35% in size
How it was run: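 Seed C3RL4 cells; next day add compound, then retinol to 1 uM final; incubate 6 h at 37 C; add CellTiter-Glo; read luminescence after 30 min at RT.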

[3] = qHTS assay to identify small molecule antagonists of the retinoic acid receptor (RAR) signaling pathway (AID 1159552; also: nearly all actives have a fitted effect of over 50% in size; also: potency is read from the fitted curve at half-maximal effect)
How it was run: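 Luminescent RARE reporter read-out in C3RL4 cells: 6 hr co-treatment at 37 C of test compounds with retinol at 1 uM final. Cells plated overnight beforehand; luciferase reagent incubated 30 min at room temperature before reading.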

[4] = qHTS assay to identify small molecule agonists of the retinoic acid receptor (RAR) signaling pathway (AID 1159553); also: potency is read from the fitted curve at half-maximal effect
How it was run: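 Activation of retinol signaling was monitored via a RARE luciferase reporter in C3RL4 cells. After 6 hr compound treatment at 37 C, detection reagent was added for 30 min at room temperature before luminescence reading.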

[5] = qHTS assay to identify small molecule antagonists of the estrogen related receptor (ERR) signaling pathway - cell viability counter screen (AID 1224818);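 also: series mostly up to about 46 µM; viability measured after 17.5 h of compound exposure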
Description: National Center for Advancing Translational Sciences [NCATS]
NIH Chemical Genomics Center [NCGC]
U.S. Environmental Protection Agency [EPA]
National Institutes of Environmental Health Sciences [NIEHS]
National Toxicology Program [NTP]
U.S. Food and Drug Administration [FDA]
Estrogen related receptors (ERRs), the first orphan nuclear receptors discovered, play an important role in the control of cellular energy metabolism. ERRs are required for high-energy production in response to the environmental challenges. ERR-alpha was also identified as an adverse marker for breast cancer progression; ERR-alpha-positive tumors have a poor prognosis. To screen and to identify environmental compounds that perturb the ERR signaling pathways could provide valuable information for potential therapeutic or preventive measures in the treatment of metabolic disease. To differentiate true ERR antagonists or agonist from cytotoxic substances, the assay is multiplexed with cell viability assay.
Tox21 Assay Protocol Summary:
The ERR cells were dispensed at 2,000 cells/5 ul/well in 1536-well white plates using a Multidrop dispenser. After the assay plates were incubated at a 37 C/5% CO2 incubator for 6 hours, 23 nL of compounds dissolved in DMSO, positive and negative controls or DMSO only was transferred to the assay plate by a pin tool. The plates were incubated at 37 C for 17.5 hours. 1 ul/well of CellTiter-Fluor reagent was added into the assay plates using a Flying Reagent Dispenser. After 30 min incubation at 37 C/5% CO2, the fluorescence intensity in the plates was measured using a ViewLux plate reader.

[6] = qHTS assay to identify small molecule antagonists of the estrogen related receptor signaling pathway with the pleiotropic PPARgamma coactivator (PGC) cell viability counter screen (AID 1224822; also: potency is read from the fitted curve at half-maximal effect;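 also: viability read after 17.5 h compound exposure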)
How it was run: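 Compounds in DMSO, with positive and negative controls, were applied to PGC/ERR cells (2,000/well) and left 17.5 h at 37 C before CellTiter-Fluor detection.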

[7] = qHTS assay to identify small molecule antagonists of the estrogen related receptor (ERR) signaling pathway (AID 1224819;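 also: luminescence from an ERR-driven luciferase reporter measured with One-Glo reagent; series mostly up to about 46 µM; nearly all actives have a fitted effect of over 50% in size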)
How it was run: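 qHTS in ERR cells, 2,000/well, 1536 format. Cpd (DMSO) added after 6 h settle, 18 h 37 C. One-Glo luminescence, 30 min RT.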

[8] = qHTS assay to identify small molecule agonists of the estrogen related receptor (ERR) signaling pathway (AID 1224820)
How it was run: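 Cells: ERR line from NTP, 2,000/well. Pre-incubation 6 h, 37 C/5% CO2. Compound (DMSO) pin transfer, 18 h 37 C. One-Glo, 30 min RT, luminescence.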

[9] = test system: estrogen-related receptor alpha (ERRalpha) with PGC-1alpha coactivator, human; experiment: qHTS assay to identify small molecule antagonists of the estrogen related receptor signaling pathway with the pleiotropic PPARgamma coactivator (PGC) (AID 1224821; calls by dose curve;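 also: series mostly up to about 46 µM; lower luminescence signal means antagonism of PGC/ERR signalling; nearly all actives have a fitted effect of over 50% in size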)
How it was run: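 Luminescent read-out (One-Glo, 30 min at room temperature) following 18 h treatment of PGC/ERR cells at 37 C with compounds delivered in DMSO. Cells had settled 6 h at 37 C/5% CO2 before dosing.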

[10] = qHTS assay to identify small molecule agonists of the estrogen related receptor signaling pathway with the pleiotropic PPARgamma coactivator (PGC) (AID 1224823)
How it was run: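 Steps: plate PGC/ERR cells at 2,000 cells/well; incubate 6 h, 37 C/5% CO2; pin-transfer compounds (DMSO); incubate 18 h, 37 C; add One-Glo; 30 min RT; read luminescence.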

SMILES: C[C@]12CCC(=O)C=C1CC[C@@H]1[C@@H]2CC[C@]2(C)C(=O)CC[C@@H]12
- Potency [1]: inactive
- Potency [2]: inactive
- Potency [3]: 47.7 µM (active) and inactive
- Potency [4]: inactive

SMILES: CC[N+](CC)(CC)CC
- Potency [1]: inactive
- Potency [4]: inactive
- outcome [5]: inactive
- Potency [6]: inactive

SMILES: Nc1ccc(Cl)cc1
- Potency [1]: inactive
- outcome [5]: inactive
- Potency [6]: inactive

SMILES: O=P1(N(CCCl)CCCl)NCCCO1 (stereo not given)
- Potency [1]: inactive
- outcome [5]: inactive
- outcome [7]: inactive
- outcome [8]: inactive
- outcome [9]: inactive
- Potency [6]: inactive
- outcome [10]: inactive

SMILES: CCOP(=S)(OCC)Oc1ccc2c(C)c(Cl)c(=O)oc2c1
- Potency [1]: inactive
- Potency [2]: inactive
- Potency [3]: inactive
- Potency [4]: inactive and 11.9 µM (active)

SMILES: COCC(=O)N(c1c(C)cccc1C)C(C)C(=O)OC (stereo not given)
- Potency [1]: inactive
- Potency [3]: inactive
- Potency [4]: inactive

SMILES: O=C(O)CC(O)(CC(=O)O)C(=O)O
- Potency [1]: inactive
- Potency [2]: inactive

SMILES: N#CS
- Potency [1]: inactive
- Potency [2]: inactive

SMILES: Nc1ccc(-c2ccc(N)c(Cl)c2)cc1Cl
- Potency [1]: inactive
- Potency [2]: inactive

SMILES: CCCC[n+]1ccccc1
- Potency [1]: inactive
- Potency [4]: inactive

SMILES: Oc1cccc2cccnc12
- Potency [1]: 780 nM (active) and 692 nM (active) and inactive
- Potency [6]: 0.727 µM (active)

SMILES: CC(=O)[O][Hg][c]1ccccc1
- Potency [1]: 1.72 µM (active) and 1.95 µM (active) and 2.39 µM (active)
- Potency [3]: 1.92 µM (active) and 1.54 µM (active) and 2.11 µM (active)

SMILES: CCC(=O)C(CC(C)N(C)C)(c1ccccc1)c1ccccc1 (stereo not given)
- Potency [1]: 43.8 µM (active)
- Potency [3]: inactive
- Potency [4]: inactive

SMILES: COc1ccccc1N
- Potency [1]: inactive
- Potency [2]: inactive
- Potency [3]: inactive
- Potency [4]: inactive

SMILES: O=[N+]([O-])O
- Potency [1]: inactive
- Potency [2]: inactive
- Potency [4]: inactive

SMILES: O=C(O)c1ccccc1O
- Potency [1]: inactive
- Potency [2]: inactive
- Potency [4]: inactive
